An excerpt weighted towards active compounds, which were near 19% of everything screened.
Pf growth 48h: Primary qHTS for delayed death inhibitors of the malarial parasite plastid, 48 hour incubation | P. falciparum luciferase growth in erythrocytes, 48 h | Potency, µM (top dose mostly 28.7 µM), inactives show at the top dose activity change, negative = inhibition, most hits filed as inhibitors | hit rate 5.9% among 310,000 | AID 504832, 2011; also: potency is read from the fitted curve at half-maximal effect; % is scaled to controls: 0 for no effect and ±100 for the full control effect
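Read-out is firefly luciferase luminescence from an integrated reporter in P. falciparum, so falling signal marks reduced parasite growth. Infected erythrocytes were at 2% hematocrit and 0.1% parasitemia (final) in Albumax-supplemented RPMI 1640.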
Shiga toxin inh: A qHTS for Small Molecule Inhibitors of Shiga Toxin | inhibition, % at 38.7 µM | Vero cells, Shiga toxin protein synthesis inhibition reporter | hit rate 9.2% among 290,000; in the data active = inhibition mostly above about 28%, no sharp cut-off; inactive = mostly below about 43%; also: 0% is about no effect
LASV entry inh: qHTS for Inhibitors of binding or entry into cells for Lassa Virus; Lassa virus pseudotype entry inhibition, cell reporter; Potency, µM (titrated, usually from 37.9 µM), for inactives: top-dose activity change, negative = inhibition, hits mostly inhibitors; hit rate 1.2% among 300,000; calls by dose curve; tested in HEK293 cells; also: potency is read from the fitted curve at half-maximal effect; % is scaled to controls: 0 for no effect and ±100 for the full control effect; nearly all actives have a fitted effect of over 50% in size
Cycloheximide cs: Cycloheximide Counterscreen for Small Molecule Inhibitors of Shiga Toxin | max response, % | hit rate 12% among 300,000 | cell reporter, cycloheximide protein synthesis inhibition counterscreen; in the data active = max response mostly above about 13%, no sharp cut-off; inactive = mostly below about 14%; also: read at 38.3 µM for the half of the compounds with a filed dose; 0% is about no effect
Marburg entry inh: qHTS for inhibitors of binding or entry into cells for Marburg Virus; Marburg virus pseudotyped entry inhibition, cell reporter; hit rate 1.8% among 300,000; Potency, µM (titrated, usually from 37.8 µM), inactives show at the highest dose activity change, negative = inhibition, usual class: inhibitors; AID 540276, 2011; calls by dose curve; tested in HEK293 cells; also: potency is read from the fitted curve at half-maximal effect; % is scaled to controls: 0 for no effect and ±100 for the full control effect
Pf growth 96h: Primary qHTS for delayed death inhibitors of the malarial parasite plastid, 96 hour incubation; P. falciparum luciferase reporter growth, 96 h; hit rate 6.9% among 320,000; Potency, µM (highest dose often 28.7 µM), without a hit: at the highest dose activity change, negative = inhibition, hits mostly inhibitors; also: potency is read from the fitted curve at half-maximal effect; % is scaled to controls: 0 for no effect and ±100 for the full control effect
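Plates of compound plus infected erythrocytes (2% hematocrit, 0.05% parasitemia final) incubate 96 hours, 37 C, 5% CO2. Detection reagent added; reduced luminescence from the parasites' luciferase reporter flags inhibition.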
* hit, by the source's call; [ ] = another dose, or the depositor's remark. Unless noted, calls follow the shape of the dose curve; as a rule, active = well fitted inhibition curve with a large enough effect; inconclusive = small, poorly fitted or top-dose-only effect, or another doubt; inactive = no such curve, though single readings can be large or run the other way.

Cc1ccc(-c2c(C(=O)N/N=C/c3cccnc3)nnn2-c2nonc2N)cc1 was read as Pf growth 48h inconclusive, Shiga toxin inh 16, LASV entry inh -1%[46.1 µM], Cycloheximide cs -3, Marburg entry inh inconclusive and Pf growth 96h inconclusive.
Screening Cc1cccc(N=C2NC(=O)/C(=C\c3cccs3)S2)c1 returned Pf growth 48h 30%, Shiga toxin inh 67*, LASV entry inh inconclusive, Cycloheximide cs 34*, Marburg entry inh inconclusive and Pf growth 96h 14%.
Screening COCCn1c(SC)nnc1-c1c[nH]c2ccccc12 returned Shiga toxin inh 24, Cycloheximide cs 6 and Pf growth 96h inconclusive.
`CC(=O)c1ccc(C(C)(C)c2ccc(C(C)=O)s2)s1` gave Pf growth 48h inconclusive, Shiga toxin inh 10, LASV entry inh inconclusive, Cycloheximide cs 1, Marburg entry inh 2% and Pf growth 96h 12µM*.
`CCOc1ccc(NS(=O)(=O)c2ccc(NC(=O)[C@@H]3CCCC[C@@H]3C(=O)O)cc2)cc1` gave Pf growth 48h 33%, Shiga toxin inh -13, LASV entry inh -14%, Cycloheximide cs -5, Marburg entry inh 7% and Pf growth 96h 0%.
Screening O=C(NC1CCN(S(=O)(=O)c2ccccc2F)CC1)c1cccnc1 returned Pf growth 48h -8%, Shiga toxin inh -4, LASV entry inh -8%[46.1 µM], Cycloheximide cs -2, Marburg entry inh -7%[46.1 µM] and Pf growth 96h 0%.
O=C(Nc1cccc2ccccc12)c1cnsn1 was read as Pf growth 48h 18%, Shiga toxin inh 19, Cycloheximide cs 6 and Pf growth 96h -1%.
`O=C(O)Cc1sc(Nc2cccc3ccccc23)nc1-c1ccc(Cl)cc1` gave Pf growth 48h inconclusive, Shiga toxin inh 18, LASV entry inh inconclusive, Cycloheximide cs 20*, Marburg entry inh 4% and Pf growth 96h 4%.
`O=S(=O)(c1ccccc1)c1cnn(-c2ccccc2)c1-c1ccc(Cl)cc1` gave Pf growth 48h 12µM*, Shiga toxin inh 3, LASV entry inh 9%, Cycloheximide cs -1, Marburg entry inh inconclusive and Pf growth 96h 2.9µM*.
CCC(=O)NC(=S)Nc1cccc(NC(=O)c2ccccc2Cl)c1 was read as Pf growth 48h -12%, Shiga toxin inh -21, LASV entry inh 11%, Cycloheximide cs -1, Marburg entry inh -9% and Pf growth 96h 0%.
`Cc1ccc(-c2noc(CN(C(=O)C(c3ccccc3)c3ccccc3)C(C)C)n2)cc1` gave Pf growth 48h inconclusive, Shiga toxin inh -6, LASV entry inh inconclusive, Cycloheximide cs 2, Marburg entry inh inconclusive and Pf growth 96h inconclusive.
Screening COc1ccc(C2CC(c3ccc4ccccc4c3)=NN2C(=O)CSc2ncccn2)cc1 (stereo not drawn) returned Pf growth 48h inconclusive, Shiga toxin inh 43*, LASV entry inh inconclusive, Cycloheximide cs 15*, Marburg entry inh inconclusive and Pf growth 96h 10µM*.
Screening CN(C)CCCNc1c(C(=O)O)cnc2c1cnn2C returned Pf growth 48h 7%, Shiga toxin inh -5, Cycloheximide cs -3 and Pf growth 96h 83%.
For Cn1cc(Cl)c(C(=O)Nc2cccc(Cl)c2Cl)n1 the results were Pf growth 48h 67%, Shiga toxin inh 29, LASV entry inh -2%, Cycloheximide cs 42*, Marburg entry inh 5% and Pf growth 96h -1%.
Screening CN1CCN(c2ccc(CNC(=O)c3ccc4c(c3)OCCO4)cc2)CC1 returned Pf growth 48h 15%, Shiga toxin inh 42, LASV entry inh 6%[46.1 µM], Cycloheximide cs 10, Marburg entry inh -3%[46.1 µM] and Pf growth 96h 42%.
Cc1sc(NC(=O)c2ccccc2)c(C(c2ccccn2)N2CCN(CCO)CC2)c1C (stereo not drawn) was read as Pf growth 48h inconclusive, Shiga toxin inh -16, LASV entry inh -11%, Cycloheximide cs -3, Marburg entry inh inconclusive and Pf growth 96h -50%.
O=[N+]([O-])c1cc(S(=O)(=O)C(F)(F)F)ccc1NCC1CCCO1 (stereo not drawn) was read as Pf growth 48h 20%, Shiga toxin inh 32*, LASV entry inh inconclusive, Cycloheximide cs 12, Marburg entry inh 10%[46.1 µM] and Pf growth 96h 6%.
Screening COc1ccc(NC(=O)Nc2cccc(C)n2)cc1 returned Pf growth 48h 140%, Shiga toxin inh 117*, Cycloheximide cs 49*, Marburg entry inh 0% and Pf growth 96h 5%.
`COc1ccc(CCNC(=O)c2nnn(-c3ccc4c(c3)OCCO4)c2N)cc1OC` gave Pf growth 48h 151%, Shiga toxin inh 151*, LASV entry inh inconclusive, Cycloheximide cs 70*, Marburg entry inh inconclusive and Pf growth 96h 0%.
Nc1c(-c2cccc(Cl)c2)cnc2c(-c3ccccc3)cnn12 was read as Pf growth 48h 196%, Shiga toxin inh 64*, LASV entry inh inconclusive, Cycloheximide cs 45*, Marburg entry inh inconclusive and Pf growth 96h 257%.
`Cc1cccc(C(=O)Nc2sc3c(c2C(=O)O)CCC3)c1` gave Pf growth 48h 41%, Shiga toxin inh 103*, Cycloheximide cs 42* and Pf growth 96h 62%.
CC(C)(Oc1ccc(Cl)cc1)C(=O)N/N=C/c1cn[nH]c1-c1ccccc1 was read as Shiga toxin inh 12, LASV entry inh inconclusive, Cycloheximide cs 7, Marburg entry inh -1% and Pf growth 96h inconclusive.
COc1cc(C(=O)NNC(=O)c2ccc3c(c2)OCCO3)cc(OC)c1OC was read as LASV entry inh inconclusive and Marburg entry inh -6%.
For Cc1ccc(N(CCC#N)C(=O)COC(=O)c2ccccc2SCC(=O)N2CCCC2)cc1 the results were Pf growth 48h inconclusive, LASV entry inh -5%, Marburg entry inh 17% and Pf growth 96h inconclusive.
Screening Cc1ccc(NS(=O)(=O)c2ccc(C(=O)N3CCCCCC3)cc2)cc1 returned Pf growth 48h 10µM*, LASV entry inh inconclusive, Marburg entry inh inconclusive and Pf growth 96h inconclusive.
`COc1ccccc1-c1cc(C(F)(F)F)nc(S(C)(=O)=O)n1` gave Shiga toxin inh -15, LASV entry inh inconclusive, Cycloheximide cs -3, Marburg entry inh inconclusive and Pf growth 96h inconclusive.
CN[C@@H]1[C@H](O[C@H]2[C@H](O[C@H]3[C@H](O)[C@@H](O)[C@H](N=C(N)N)[C@@H](O)[C@@H]3N=C(N)N)O[C@@H](C)[C@]2(O)C=O)O[C@@H](CO)[C@H](O)[C@H]1O was read as Pf growth 48h 1%, Shiga toxin inh -9, Cycloheximide cs 9 and Pf growth 96h 4%.
CC[C@@]12C(=O)N(c3ccc(C)cc3)C(=O)N1[C@H](c1ccc(Br)cc1)[C@@H]1C(=O)N(C(C)(C)C)C(=O)[C@@H]12 was read as Pf growth 48h inconclusive, Shiga toxin inh -3, Cycloheximide cs -1 and Pf growth 96h inconclusive.
